{
  "source": "the supplement of paper PMC8253809",
  "note": "Values joined by “and” are separate entries in the source; they are usually repeats but may differ in a detail not shown here. Identical values can stand only once.",
  "data": [
    {"system": "HNSC", "assay": "growth inhibition (% activity, log2 RLU normalised to DMSO / staurosporine); higher = more growth inhibition", "settings": "33 µM", "in_short": "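Approved drugs were tested in triplicate at a single final concentration of about 33 μM for 7 days at 37 °C, 5% CO2, on pHGG cell lines and H9-derived neural stem cells. Readout was CellTiter-Glo luminescence, log2-transformed and scaled per plate to % activity between solvent and positive control wells. The median over replicates gives the growth-inhibition value.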", "values": [
      {"smiles": "CCN[C@H]1CN(CCCOC)S(=O)(=O)c2sc(S(N)(=O)=O)cc21", "growth inhibition": "-0.529%"},
      {"smiles": "C=C1CCC(O)CC1=CC=C1CCCC2(C)C1CCC2C(C)CCCC(C)(C)O", "note": "(stereo unspecified)", "growth inhibition": "-1.74%"},
      {"smiles": "O=c1c(-c2ccc(O)cc2)coc2cc(O)ccc12", "growth inhibition": "-2.12%"},
      {"smiles": "CC(C)Cc1ccc(C(C)C(=O)O)cc1", "note": "(stereo unspecified)", "growth inhibition": "-0.67% and 0.218%"},
      {"smiles": "Cn1c(CNc2ccc(C(=N)N)cc2)nc2cc(C(=O)N(CCC(=O)O)c3ccccn3)ccc21", "growth inhibition": "6.58%"},
      {"smiles": "CC(C)C[C@H](NC(=O)[C@H](CCc1ccccc1)NC(=O)CN1CCOCC1)C(=O)N[C@@H](Cc1ccccc1)C(=O)N[C@@H](CC(C)C)C(=O)[C@@]1(C)CO1", "growth inhibition": "56.9%"},
      {"smiles": "C[N+](C)(C)CCCCCC[N+](C)(C)C", "growth inhibition": "11.7%"},
      {"smiles": "COc1cc(/C=C/C(=O)N2CCN(CC(=O)N3CCCC3)CC2)cc(OC)c1OC", "growth inhibition": "17.5%"},
      {"smiles": "O=C(CCCN1CC=C(n2c(=O)[nH]c3ccccc32)CC1)c1ccc(F)cc1", "growth inhibition": "3.11%"},
      {"smiles": "Cc1nnc(C(C)C)n1C1C[C@H]2CC[C@@H](C1)N2CC[C@H](NC(=O)C1CCC(F)(F)CC1)c1ccccc1", "note": "(stereo in doubt)", "growth inhibition": "45.9%"},
      {"smiles": "CCCCC(=O)N(Cc1ccc(-c2ccccc2-c2nnn[nH]2)cc1)[C@H](C(=O)O)C(C)C", "growth inhibition": "-3.37%"},
      {"smiles": "CCN(CC)C(=O)/C(C#N)=C/c1cc(O)c(O)c([N+](=O)[O-])c1", "growth inhibition": "-2.42%"},
      {"smiles": "CN1CCC(=C2c3ccccc3C=Cc3ccccc32)CC1", "growth inhibition": "1.09%"},
      {"smiles": "CCCCC(=O)O[C@]1(C(=O)CO)[C@@H](C)C[C@H]2[C@@H]3CCC4=CC(=O)C=C[C@]4(C)[C@@]3(F)[C@@H](O)C[C@@]21C", "growth inhibition": "0.754%"},
      {"smiles": "O=C1OC(CN2CCOCC2)CN1/N=C/c1ccc([N+](=O)[O-])o1", "note": "(stereo unspecified)", "growth inhibition": "-1.5%"},
      {"smiles": "NC[C@@H]1O[C@H](O[C@H]2[C@@H](O)[C@H](O[C@@H]3[C@@H](O)[C@H](N)C[C@H](N)[C@H]3O[C@H]3O[C@H](CN)[C@@H](O)[C@H](O)[C@H]3N)O[C@@H]2CO)[C@H](N)[C@@H](O)[C@@H]1O", "growth inhibition": "20.2%"},
      {"smiles": "C[C@@H]1CN(c2c(F)c(F)c3c(=O)c(C(=O)O)cn(C4CC4)c3c2F)C[C@H](C)N1", "growth inhibition": "1.66%"},
      {"smiles": "NC[C@H]1O[C@H](O[C@H]2[C@H](O)[C@@H](O[C@H]3O[C@H](CO)[C@@H](O)[C@H](N)[C@H]3O)[C@H](N)C[C@@H]2N)[C@H](N)C[C@@H]1O", "growth inhibition": "-1.87%"},
      {"smiles": "Cn1c(=O)c2c(ncn2CC(O)CO)n(C)c1=O", "note": "(stereo unspecified)", "growth inhibition": "2.09%"},
      {"smiles": "C[C@@H](Oc1cc(-c2cnn(C3CCNCC3)c2)cnc1N)c1c(Cl)ccc(F)c1Cl", "growth inhibition": "54.5%"},
      {"smiles": "CCC(=O)NCC[C@@H]1CCc2ccc3c(c21)CCO3", "growth inhibition": "3.01%"},
      {"smiles": "CO[C@H]1C[C@@H]2CC[C@@H](C)[C@@](O)(O2)C(=O)C(=O)N2CCCC[C@H]2C(=O)O[C@H]([C@H](C)C[C@@H]2CC[C@@H](OC(=O)C(C)(CO)CO)[C@H](OC)C2)CC(=O)[C@H](C)/C=C(\\C)[C@@H](O)[C@@H](OC)C(=O)[C@H](C)C[C@H](C)/C=C/C=C/C=C/1C", "growth inhibition": "3.52%"},
      {"smiles": "CC1(C)S[C@@H]2[C@H](NC(=O)[C@H](NC(=O)N3CCNC3=O)c3ccccc3)C(=O)N2[C@H]1C(=O)O", "growth inhibition": "-1.56%"},
      {"smiles": "NC[C@H](O)c1ccc(O)c(O)c1", "growth inhibition": "-0.629%"},
      {"smiles": "CC[C@H](C)C(=O)O[C@H]1CCC=C2C=C[C@H](C)[C@H](CC[C@@H]3C[C@@H](O)CC(=O)O3)[C@H]21", "growth inhibition": "47.3%"},
      {"smiles": "CNC[C@H](O)c1cccc(O)c1", "growth inhibition": "3.62%"},
      {"smiles": "CC[C@@]1(O)C(=O)OCc2c1cc1n(c2=O)Cc2cc3c(CN(C)C)c(O)ccc3nc2-1", "growth inhibition": "53.9%"},
      {"smiles": "CC(=O)N[C@H]1[C@H]([C@H](O)[C@H](O)CO)OC(C(=O)O)=C[C@@H]1NC(=N)N", "growth inhibition": "7.75%"},
      {"smiles": "OC[C@H]1O[C@H](O[C@]2(CCl)O[C@H](CCl)[C@@H](O)[C@@H]2O)[C@H](O)[C@@H](O)[C@H]1Cl", "growth inhibition": "-5.57%"},
      {"smiles": "C[C@]12CC[C@H](O)CC1=CC[C@@H]1[C@@H]2CC[C@]2(C)C(c3cccnc3)=CC[C@@H]12", "growth inhibition": "-6.23%"},
      {"smiles": "CO[C@H]1O[C@@H]2O[C@@]3(C)CC[C@H]4[C@H](C)CC[C@@H]([C@H]1C)[C@@]24OO3", "growth inhibition": "3.37%"},
      {"smiles": "CN(C)CCOc1ccc(/C(=C(/CCCl)c2ccccc2)c2ccccc2)cc1", "growth inhibition": "2.79%"},
      {"smiles": "CCCCOc1ccc(OCCCN2CCOCC2)cc1", "growth inhibition": "5.68%"},
      {"smiles": "Cc1ccc(N(CC2=NCCN2)c2cccc(O)c2)cc1", "growth inhibition": "1.6%"},
      {"smiles": "COc1cc(C)c(/C=C/C(C)=C/C=C/C(C)=C/C(=O)O)c(C)c1C", "growth inhibition": "7.89%"},
      {"smiles": "C[C@]12CCC(=O)C=C1CC[C@@H]1[C@@H]2[C@@H](O)C[C@@]2(C)[C@H]1CC[C@]2(O)C(=O)CO", "growth inhibition": "-1.17%"}
    ]}
  ]
}
